Results on 15 compounds are retold here after PubChem BioAssay (Tox21).

SMILES strings stand for the structures. Unmarked numbers belong to inactive results. The source made the active and inactive calls. Unless noted, calls come from the whole dose curve; as a rule, active = well fitted curve in the direction sought with a large enough effect in the repeat runs; inconclusive = weak or mixed curves; inactive = no such curve, though single readings can be large; an effect the other way counts as inactive or inconclusive.

A short description of test [1]: qHTS assay for small molecule agonists of the p53 signaling pathway (AID 651631; calls by dose curve; note: nearly all actives have a fitted effect of over 15% in size; note: potency is the fitted concentration of half-maximal effect). In outline: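 p53RE-bla HCT-116 cells; compounds 16 h, 37 °C; LiveBLAzer B/G FRET substrate 2 h RT; fluorescence intensity read-out, qHTS format.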
On the technique in general: Quantitative high-throughput screening tests each substance at several concentrations.

Test [2] can be described thus: qHTS assay to test for compound auto fluorescence at 590 nm (red) in HepG2 cells (AID 720674). In outline:
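Red autofluorescence (Ex/Em 540/590 nm, Rose Bengal sodium equivalents) was measured in HepG2 cells, 2,000 per well in MEM plus 10% FBS, plated overnight at 37 C. Readings were taken 1 hr after adding 23 nL compound or DMSO, at 37 C and 5% CO2.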

A short description of test [3]: qHTS assay to test for compound auto fluorescence at 590 nm (red) in HEK293 cell free culture (AID 720683). In outline:
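Red-channel autofluorescence of compounds in culture medium (DMEM, 10% FBS), no cells, measured at 540/590 nm. Rose Bengal sodium is the reference fluorophore for equivalence.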

Test [4] can be described thus: qHTS assay to identify small molecule antagonists of the glucocorticoid receptor (GR) signaling pathway - cell viability counter screen (AID 720693). Note: nearly all actives have a fitted effect of over 55% in size.
Test [5] in a line: qHTS assay for identifying genotoxic compounds that show differential cytotoxicity against isogenic chicken DT40 cell lines with known DNA damage response pathways - Rev3 mutant cell line (AID 743014). Note: nearly all actives have a fitted effect of over 55% in size. Note: potency is the fitted concentration of half-maximal effect.
Test [6] can be described thus: qHTS assay to identify small molecule antagonists of the thyroid receptor (TR) signaling pathway - cell viability counter screen (AID 743064). Note: nearly all actives have a fitted effect of over 50% in size. Note: potency is the fitted concentration of half-maximal effect. In outline:
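GH3.TRE-Luc cells, 4 h pre-plating; cpd + T3 1 nM final; 37 °C 23.5 h; CellTiter-Fluor 30 min; fluorescence read.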

In test [7] the target is Estrogen receptor (Homo sapiens) (UniProt P03372). The test can be described thus: qHTS assay to identify small molecule agonists of the estrogen receptor alpha (ER-alpha) signaling pathway (AID 743075; calls by dose curve;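 note: HEK293 GripTite cells with ER-alpha and UAS-driven beta-lactamase reporter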; note: potency is the fitted concentration of half-maximal effect).
For test [8] the target is unchanged. Kind of test: qHTS assay to identify small molecule agonists of the estrogen receptor alpha (ER-alpha) signaling pathway using the BG1 cell line (AID 743079). Note: nearly all actives have a fitted effect of over 20% in size. Note: potency is the fitted concentration of half-maximal effect.
Test [9] is described as follows: qHTS assay to identify small molecule antagonists of the estrogen receptor alpha (ER-alpha) signaling pathway using the BG1 cell line (AID 743080; calls by dose curve;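 note: BG1 cells stimulated with 17beta-estradiol alongside compound; series mostly up to about 70 µM; nearly all actives have a fitted effect of over 25% in size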). In outline:
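After 5 days in phenol-red-free 10% charcoal-stripped FBS medium, BG1-Luc-4E2 cells were seeded, left 24 h at 37 C, co-treated with compounds and 17beta-estradiol for 21.5 h, then assayed for viability and luciferase.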

Test [10] can be described thus: qHTS assay to identify small molecule phospholipidosis (PLD) inducers (AID 1259344; active = well fitted curve in the direction sought with a large enough effect; inconclusive = small, poorly fitted or top-dose-only effect, or another doubt; inactive = no such curve, though single readings can be large; an effect the other way counts as inactive or inconclusive). In outline: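 Phospholipidosis is scored by imaging LipidTOX-stained pits in HepG2 cells exposed to compound for 24 h at 37 C; pit counts and integrated intensities per well and per cell serve as outputs.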
The nature of test [11]: qHTS assay to test for compound auto fluorescence at 535 nm (green) in HEK293 cells (AID 720680).
In test [12] the target is Glucocorticoid receptor (Homo sapiens) (UniProt P04150). The test can be described thus: qHTS assay to identify small molecule agonists of the glucocorticoid receptor (GR) signaling pathway (AID 720691; active = well fitted activation curve with a large enough effect in the signal ratio in the repeat runs, not every such curve was filed as active; inconclusive = weak or mixed curves, or effect the other way; inactive = no such curve, though single readings can be large or run the other way; the % refers to the signal ratio). In outline:
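GR-bla HeLa cells (beta-lactamase reporter under glucocorticoid response element) were plated 4 h at 37 C/5% CO2, given compounds in DMSO, and incubated 18 h at 37 C. LiveBLAzer B/G FRET substrate was added for 2 h at room temperature, then fluorescence intensity read.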

Test [13] shares this target. The test can be described thus: qHTS assay to identify small molecule antagonists of the glucocorticoid receptor (GR) signaling pathway (AID 720692; active = well fitted inhibition curve with a large enough effect in the signal ratio in the repeat runs, not every such curve was filed as active; inconclusive = weak or mixed curves, or effect the other way; inactive = no such curve, though single readings can be large or run the other way; the % refers to the signal ratio; note: potency is the fitted concentration of half-maximal effect). In outline:
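GR-bla HeLa cells (beta-lactamase reporter under glucocorticoid response element) were pre-plated 4 h at 37 C, treated with compounds plus 5 nM dexamethasone (final) for 18 h, then read by LiveBLAzer B/G FRET fluorescence after 2 h.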

A short description of test [14]: qHTS assay to identify small molecule antagonists of the thyroid receptor (TR) signaling pathway (AID 743065). Note: nearly all actives have a fitted effect of over 55% in size. Note: potency is the fitted concentration of half-maximal effect. In outline:
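Antagonism measured as loss of luciferase signal in GH3 cells stably carrying a TRE-luciferase reporter, co-treated with compound and T3 (1 nM final) for 23.5 h at 37 C. Viability was read in the same well by CellTiter-Fluor.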

Test [15] concerns thyroid hormone receptor (rat, GH3 cells). The test can be described thus: qHTS assay to identify small molecule agonists of the thyroid receptor (TR) signaling pathway (AID 743066; calls by dose curve).
A short description of test [16]: qHTS assay for small molecule disruptors of the mitochondrial membrane potential (AID 720635). Note: potency is the fitted concentration of half-maximal effect. In outline:
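Mitochondrial membrane potential tracked with Mito-MPS dye, red aggregates (ex 540/em 590 nm) against green monomers (ex 490/em 535 nm). Compound treatment 1 hr at 37C, dye 30 min in HepG2.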

Test [17] in a line: qHTS assay for small molecules that induce genotoxicity in human embryonic kidney cells expressing luciferase-tagged ATAD5 - cell viability (AID 651634; calls by dose curve; note: nearly all actives have a fitted effect of over 25% in size). In outline:
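HEK293T cells expressing luciferase-tagged ATAD5 were exposed to compound or DMSO for 15.5 hr at 37C, 5% CO2. Viability was then read as live-cell protease activity by CellTiter-Fluor fluorescence after 30 min at 37C.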

A short description of test [18]: qHTS assay to identify small molecule that activate the aryl hydrocarbon receptor (AhR) signaling pathway - cell viability counter screen (AID 743086).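 Note: HepG2 liver cells carrying the AhR DRE luciferase reporter; series mostly up to about 70 µM; nearly all actives have a fitted effect of over 45% in size.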 In outline:
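Cytotoxicity counter screen: CellTiter-Fluor signal (30 min, 37 C) in 4000 HepG2 cells/well carrying the DRE-luciferase reporter, following 24 h compound exposure at 37 C.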

For test [19], the target named is Peroxisome proliferator-activated receptor gamma (Homo sapiens) (UniProt P37231). Kind of test: qHTS assay to identify small molecule agonists of the peroxisome proliferator-activated receptor gamma (PPARg) signaling pathway (AID 743094; active = well fitted activation curve with a large enough effect in the signal ratio in the repeat runs, not every such curve was filed as active; inconclusive = weak or mixed curves, or effect the other way; inactive = no such curve, though single readings can be large or run the other way; the % refers to the signal ratio). In outline:
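GeneBLAzer PPARg UAS-bla HEK293H cells carrying a stably integrated beta-lactamase reporter were pre-incubated 5 h at 37C, then exposed to compounds in DMSO for 17 h at 37C; LiveBLAzer B/G FRET substrate was added for 1 h at room temperature and fluorescence read.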

Test [20] in a line: qHTS assay to identify small molecule antagonists of the estrogen receptor alpha (ER-alpha) signaling pathway using the BG1 cell line - cell viability counter screen (AID 743081).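 Note: compound given together with 17beta-estradiol as the ER stimulus; series mostly up to about 70 µM; nearly all actives have a fitted effect of over 45% in size.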
% is set by controls: 0 for no effect and ±100 for the full control effect.

Peroxisome proliferator-activated receptor gamma (Homo sapiens), sequence (P37231 whole entry, looked up): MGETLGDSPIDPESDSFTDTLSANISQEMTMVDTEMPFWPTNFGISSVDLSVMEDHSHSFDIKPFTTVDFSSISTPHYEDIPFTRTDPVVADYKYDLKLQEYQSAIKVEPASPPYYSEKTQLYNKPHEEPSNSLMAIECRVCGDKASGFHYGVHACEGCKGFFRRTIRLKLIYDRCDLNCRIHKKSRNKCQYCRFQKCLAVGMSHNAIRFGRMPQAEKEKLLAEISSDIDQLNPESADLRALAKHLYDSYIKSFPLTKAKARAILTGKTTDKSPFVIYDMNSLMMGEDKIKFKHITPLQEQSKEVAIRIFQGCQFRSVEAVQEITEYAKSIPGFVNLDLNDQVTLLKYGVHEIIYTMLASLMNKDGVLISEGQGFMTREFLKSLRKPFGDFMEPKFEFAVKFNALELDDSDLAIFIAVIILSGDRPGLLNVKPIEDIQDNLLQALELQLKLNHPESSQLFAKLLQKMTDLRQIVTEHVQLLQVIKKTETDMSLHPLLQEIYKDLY
Glucocorticoid receptor (Homo sapiens), sequence (P04150 whole entry, looked up): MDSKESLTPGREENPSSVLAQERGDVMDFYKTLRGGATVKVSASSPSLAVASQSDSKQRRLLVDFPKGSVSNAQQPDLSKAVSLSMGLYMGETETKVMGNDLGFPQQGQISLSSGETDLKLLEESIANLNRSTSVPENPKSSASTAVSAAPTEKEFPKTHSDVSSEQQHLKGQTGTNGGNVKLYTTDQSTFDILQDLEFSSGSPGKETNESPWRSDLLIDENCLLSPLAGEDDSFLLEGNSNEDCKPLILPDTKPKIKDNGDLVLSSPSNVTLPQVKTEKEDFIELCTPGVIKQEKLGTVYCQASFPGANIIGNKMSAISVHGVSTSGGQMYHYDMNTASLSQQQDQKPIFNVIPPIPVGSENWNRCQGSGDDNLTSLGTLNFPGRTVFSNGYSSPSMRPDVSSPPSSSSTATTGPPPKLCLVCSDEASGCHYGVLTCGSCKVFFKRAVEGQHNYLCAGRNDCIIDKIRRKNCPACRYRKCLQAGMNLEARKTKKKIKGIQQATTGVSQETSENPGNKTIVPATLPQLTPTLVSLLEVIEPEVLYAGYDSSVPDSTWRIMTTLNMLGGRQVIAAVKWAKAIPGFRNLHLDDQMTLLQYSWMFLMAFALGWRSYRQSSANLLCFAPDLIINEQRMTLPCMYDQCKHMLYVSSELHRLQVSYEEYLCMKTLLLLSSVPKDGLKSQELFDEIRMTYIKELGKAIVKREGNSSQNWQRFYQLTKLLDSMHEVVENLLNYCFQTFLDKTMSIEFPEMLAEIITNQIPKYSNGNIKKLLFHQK
Estrogen receptor (Homo sapiens), sequence (P03372 whole entry, looked up): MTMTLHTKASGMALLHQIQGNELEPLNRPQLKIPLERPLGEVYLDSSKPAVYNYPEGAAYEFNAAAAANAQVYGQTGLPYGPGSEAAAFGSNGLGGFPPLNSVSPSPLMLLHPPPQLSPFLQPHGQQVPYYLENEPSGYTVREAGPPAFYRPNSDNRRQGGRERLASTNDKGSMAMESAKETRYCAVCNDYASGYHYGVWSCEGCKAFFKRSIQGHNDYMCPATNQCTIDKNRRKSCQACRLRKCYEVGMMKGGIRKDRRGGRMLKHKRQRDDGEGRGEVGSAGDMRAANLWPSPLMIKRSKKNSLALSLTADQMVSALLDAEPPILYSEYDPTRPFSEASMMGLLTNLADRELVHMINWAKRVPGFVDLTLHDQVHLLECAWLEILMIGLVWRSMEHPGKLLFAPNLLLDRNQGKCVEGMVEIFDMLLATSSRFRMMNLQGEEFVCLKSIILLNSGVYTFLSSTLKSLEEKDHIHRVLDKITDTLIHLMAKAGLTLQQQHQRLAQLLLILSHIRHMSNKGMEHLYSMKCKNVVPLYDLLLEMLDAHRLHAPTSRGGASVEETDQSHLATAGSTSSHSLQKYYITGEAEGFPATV

Turning to `C[C@@H](Cc1ccccc1)NCCC(c1ccccc1)c1ccccc1`, the Potency entry in test [1], in test [4], in test [7], in test [8], in test [9] and in [10] was “inactive” in each case. The call in test [2] and in test [3] was inactive. Moreover, the Potency in test [5] is 5.07 µM (active); in [6], 11.4 µM (active).

In the case of `C[C@H]1[C@H]2Cc3ccc(O)cc3[C@]1(C)CCN2CCc1ccccc1`, the call in test [2] and in [3] was inactive. For the same compound, the Potency result in test [11], in test [12], in test [13], in test [4], in [15] and in [7] was “inactive” in each case. The Potency result in test [8] and in [10] was “inactive” each time. The Potency was 15.2 µM (active) in test [5], 30.4 µM (active) in test [6] and 27.1 µM (active) in test [14].

Turning to `O=c1ccc2cc(O[C@@H]3O[C@H](CO)[C@@H](O)[C@H](O)[C@H]3O)c(O)cc2o1`, the Potency in test [1] was 7.17 µM (active). The Potency entry in [16], in test [11], in [4], in test [5], in [14] and in test [15] was “inactive” each time. The Potency result in test [8], in test [9] and in test [10] was “inactive” each time. The compound was classed as inactive in test [2] and in test [3].

With `CCCCNC(C)(C)[P+](=O)O`, the Potency result in test [17], in [16], in test [5], in [6], in [14] and in [15] was “inactive” throughout. In addition, the Potency result in test [7], in test [8], in test [9], in test [18], in test [19] and in test [10] was “inactive” throughout. The result in test [3] was inactive.

With `CNC(C)CC1CCCCC1` (stereo not given), the Potency result in test [1], in test [17], in test [11], in test [12], in [13] and in test [4] was “inactive” throughout. Besides, the Potency entry in test [6], in test [14], in test [15], in [7], in [8] and in [9] was “inactive” in each case. Besides, the Potency result in [18], in [19] and in test [10] was “inactive” each time. For the same compound, the compound was called inactive in test [2].

With `C[C@@H]1[C@@H]2Cc3ccc(O)cc3[C@@]1(C)CCN2CCc1ccccc1`, the Potency entry in test [17], in [16], in test [11], in [12], in test [7] and in [20] was “inactive” throughout. Besides, the Potency entry in test [10] is “inactive”. The compound was classed as inactive in test [2]. The Potency in test [5] is 9.57 µM (active); in test [6], 60.4 µM (active); in [14], 53.8 µM (active).

On to `c1ccc2c(c1)Sc1ccccc1N2C[C@@H]1CN2CCC1CC2`, for which the Potency result in test [1], in test [17], in test [16], in test [12], in [13] and in test [5] was “inactive” in each case. For the same compound, the Potency entry in test [20], in test [19] and in test [10] was “inactive” in each case. Further, the outcome in [2] and in test [3] was inactive.

For `CCc1cc(OC)c(C[C@@H](C)N)cc1OC`, the Potency result in test [1], in [12], in test [13], in test [4], in test [15] and in [10] was “inactive” in each case. For the same compound, the compound was called inactive in [2] and in [3]. Also, the Potency was 63.6 µM (active) in test [5] and 56.7 µM (active) in test [14].

Regarding `CN1CC[C@@]23CCCC[C@@H]2[C@@H]1Cc1ccc(O)cc13`, the Potency result in [17], in test [16], in [11], in test [4], in test [6] and in test [7] was “inactive” throughout. Moreover, the Potency entry in test [9], in test [20], in test [18], in test [19] and in test [10] was “inactive” throughout. Besides, the result in test [2] and in [3] was inactive.

As to `C=C[C@H]1CN2CC[C@H]1C[C@H]2[C@H](OC(=O)OCC)c1ccnc2ccc(OC)cc12`, the Potency result in test [1], in test [17], in [12], in test [13], in [4] and in [14] was “inactive” each time. Moreover, the Potency entry in [15], in test [20], in test [18], in test [19] and in [10] was “inactive” in each case. Also, the call in test [2] was inactive.

As to `C[C@]12CCC(=O)C[C@@H]1CC[C@@H]1[C@@H]2CC[C@@]2(C)[C@H]1CC[C@]2(C)O`, the Potency result in [1], in [17], in test [11], in test [12], in test [5] and in [6] was “inactive” each time. Moreover, the Potency result in test [15], in test [9], in test [20], in [18], in test [19] and in [10] was “inactive” throughout. Further, the compound was called inactive in [2] and in test [3]. Moreover, the Potency in [13] is 8.49 µM (active); in test [7], 477 nM [inconclusive] (active); in [8] it was 150 nM (active).

For `CN[C@@H](C)Cc1ccccc1`, the Potency entry in [1], in test [17], in test [16], in test [11], in [4] and in test [5] was “inactive” in each case. In addition, the Potency result in test [6], in test [14], in test [15], in [20], in test [18] and in test [10] was “inactive” in each case. Further, the compound was classed as inactive in test [2] and in test [3].

Turning to `O=C(NC(=O)c1c(F)cccc1F)Nc1ccc(Cl)c(Oc2ncc(C(F)(F)F)cc2Cl)c1`, the Potency entry in [17], in [11], in test [4], in test [14], in test [15] and in test [7] was “inactive” throughout. Moreover, the Potency result in test [8], in test [9], in test [20], in test [19] and in test [10] was “inactive” each time. Also, in test [16], the Potency is 2.98 µM (active). For the same compound, the call in test [2] and in test [3] was inactive.

Consider `CN[C@@]1(c2ccccc2Cl)CCCCC1=O`, for which the Potency entry in test [1], in [17], in test [11], in test [12], in test [13] and in test [4] was “inactive” in each case. For the same compound, the Potency result in test [5], in [6], in test [14], in [15], in [7] and in test [8] was “inactive” throughout. Further, the Potency entry in test [9], in test [20] and in test [19] was “inactive” each time. Moreover, the call in test [2] and in [3] was inactive. Further, in test [10], the PLD induction was -4.46% [at 7.66 µM].

Turning to `O=C1CN=C(c2ccccc2)c2cc(Cl)ccc2N1`, the Potency entry in test [1], in test [17], in [16], in test [11], in test [12] and in [4] was “inactive” throughout. The Potency entry in [6], in test [15], in test [7], in test [8], in test [9] and in test [19] was “inactive” throughout. Further, in [10], the Potency result was “inactive”. The compound was classed as inactive in [2] and in test [3]. In addition, the Potency in test [13] is 23.9 µM (active).
